Data: the supplement of paper PMC7366291
Structures can show the parent of a compound that is named as a salt. ± gives the standard deviation or the standard deviation of the averaged measurements.

Columns and labels:
Conditions in all cases: 25 µM; exposure: 24-48 hpf
[1] = test system: Danio rerio Tg(wt1b:EGFP) embryo, pronephros; test: glomerular separation, fold change vs DMSO control; higher = glomeruli further apart (abnormal)
Procedure, shortened: (§1)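 Dechorionated Tg(wt1b:EGFP) zebrafish embryos were incubated at 28.5°C from 24 to 48 hpf with 25 μM compound in HEPES-buffered E3 containing 0.5% DMSO and 0.003% PTU. Distances and angles between 16 manually set points on maximum projections of dorsal pronephros images were measured in Fiji, with values over 2 SD from the feature mean excluded. Each feature is a fold change relative to the mean of same-day DMSO-treated embryos.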

[2] = test system: Danio rerio Tg(wt1b:EGFP) embryo, pronephros; test: glomerular width (mean of left and right), fold change vs DMSO control; higher = wider glomerulus
Procedure, shortened: as §1

[3] = test system: Danio rerio Tg(wt1b:EGFP) embryo, pronephros; test: fraction of imaged embryos annotated as normal kidney; higher = less nephrotoxic; extreme values may be limits of the assay
Procedure, shortened: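 Zebrafish embryos carrying Tg(wt1b:EGFP) were dechorionated and exposed to 25 μM compound (0.5% DMSO) between 24 and 48 hpf at 28.5°C. Their pronephroi were imaged by widefield fluorescence, and each embryo was classed by hand from maximum projections. The measure is the fraction of embryos per treatment falling in the normal-kidney category.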

[4] = test system: Danio rerio Tg(wt1b:EGFP) embryo, pronephros; test: pronephric angle neck segment to proximal convoluted tubule (mean of left and right), fold change vs DMSO control; higher = larger pronephric angle
Procedure, shortened: as §1

| SMILES | glomerular separation [1] | glomerular width [2] | fraction of imaged embryos annotated as normal kidney [3] | pronephric angle neck segment [4] |
| --- | --- | --- | --- | --- |
| CCn1cc(C(=O)O)c(=O)c2cc(F)c(N3CCNCC3)nc21 [Enoxacin] | 0.719 ± 0.29 | 0.9596 ± 0.0034 | 0.727 | 1.06 ± 0.017 |
| NS(=O)(=O)c1cc(C(=O)O)cc(N2CCCC2)c1Oc1ccccc1 [Piretanide] | 1.08 ± 0.68 | 1.02 ± 0.048 | 0.917 | 1.03 ± 0.038 |
| CC(C)NCC(O)c1ccc(NS(C)(=O)=O)cc1 (stereo unspecified) [Sotalol hydrochloride] | 0.82 ± 0.23 | 1.03 ± 0.062 | 0.8 | 1.01 ± 0.043 |
| Nc1nc(=O)[nH]cc1F [Flucytosine] | 0.784 ± 0.38 | 1.0052 ± 0.0006 | 0.75 | 1.003 ± 0.0094 |
| CCN1CCCC(OC(=O)C(c2ccccc2)c2ccccc2)C1 (stereo unspecified) [Piperidolate hydrochloride] | 0.836 ± 0.28 | 0.997 ± 0.01 | 0.75 | 0.98 ± 0.016 |
| CC1CCc2cc(F)cc3c(=O)c(C(=O)O)cn1c23 (stereo unspecified) [Flumequine] | 2.57 ± 1.2 | 1.05 ± 0.023 | 0.583 | 1.15 ± 0.046 |
| CC[N+](C)(C)c1cccc(O)c1 [Edrophonium chloride] | 1.26 ± 0.22 | 1.03 ± 0.026 | 0.833 | 0.876 ± 0.05 |
| O=C(NCC(O)CO)c1c(I)c(C(=O)NCC(O)CO)c(I)c(N(CCO)C(=O)CO)c1I (stereo unspecified) [Ioversol] | 0.777 ± 0.33 | 1.07 ± 0.063 | 0.833 | 0.9813 ± 0.0048 |
| COc1ccc(/C=C/C(=O)Nc2ccccc2C(=O)O)cc1OC [Tranilast] | 2.14 ± 1.2 | 1.08 ± 0.049 | 0.583 | 1.139 ± 0.0021 |
| COC(=O)N/N=C/c1c[n+]([O-])c2ccccc2[n+]1[O-] [Carbadox] | 1.17 ± 0.61 | 0.931 ± 0.063 | 0.833 | 1.13 ± 0.11 |
| CO/N=C(\C(=O)N[C@@H]1C(=O)N2C(C(=O)O)=C(C[N+]3(C)CCCC3)CS[C@H]12)c1csc(N)n1 [Cefepime hydrochloride] | 0.845 ± 0.26 | 1.01 ± 0.018 | 0.917 | 0.9786 ± 0.003 |
| COC(=O)[C@H]1[C@H]2C[C@@H]3c4[nH]c5cc(OC)ccc5c4CCN3C[C@H]2C[C@@H](OC(=O)c2cc(OC)c(OC)c(OC)c2)[C@@H]1OC [Reserpine] | 0.705 ± 0.29 | 0.995 ± 0.061 | 0.917 | 1.0157 ± 3.5e-05 |
| Nc1ccc(S(=O)(=O)NC(=O)c2ccccc2)cc1 [Sulfabenzamide] | 1.2 ± 0.49 | 0.98 ± 0.04 | 0.667 | 1.09 ± 0.0044 |
| CCCCNc1cc(C(=O)O)cc(S(N)(=O)=O)c1Oc1ccccc1 [Bumetanide] | 1.41 ± 0.43 | 1.08 ± 0.023 | 0.75 | 1 ± 0.022 |
| CC(C)Oc1ccc2c(=O)c(-c3ccccc3)coc2c1 [Ipriflavone] | 0.901 ± 0.33 | 0.918 ± 0.049 | 0.833 | 1.06 ± 0.028 |
| C1CCC(C(CC2CCCCN2)C2CCCCC2)CC1 (stereo unspecified) [Perhexiline maleate] | 1.12 ± 0.32 | 0.9631 ± 0.0089 | 0.909 | 1.006 ± 0.00027 |
| NC(CO)C(=O)NNCc1ccc(O)c(O)c1O (stereo unspecified) [Benserazide hydrochloride] | 1.17 ± 0.44 | 1.01 ± 0.071 | 0.667 | 1.05 ± 0.039 |
| Clc1cccc(Cl)c1NC1=NCCN1 [Clonidine hydrochloride] | 0.954 ± 0.35 | 1.001 ± 0.0053 | 0.583 | 0.96 ± 0.067 |
| CCCCOc1ccc(CC(=O)NO)cc1 [Bufexamac] | 1.11 ± 0.37 | 1.015 ± 0.0014 | 0.75 | 0.9927 ± 0.0019 |
| COc1ccc2cc(CCC(C)=O)ccc2c1 [Nabumetone] | 1.26 ± 0.44 | 1 ± 0.011 | 0.75 | 1.06 ± 0.038 |
| O=C(O)COC(=O)Cc1ccccc1Nc1c(Cl)cccc1Cl [Aceclofenac] | 3.56 ± 1.8 | 1 ± 0.16 | 0.25 | 1.24 ± 0.15 |
| CC1(C)NC(=O)N(c2ccc([N+](=O)[O-])c(C(F)(F)F)c2)C1=O [Nilutamide] | 1.14 ± 0.42 | 1.13 ± 0.035 | 0.667 | 0.945 ± 0.013 |
| CC(=O)N1CCN(c2ccc(OCC3COC(Cn4ccnc4)(c4ccc(Cl)cc4Cl)O3)cc2)CC1 (stereo unspecified) [Ketoconazole] | 0.931 ± 0.28 | 1.01 ± 0.082 | 0.75 | 0.994 ± 0.04 |
| Cn1c(NCCN(CCO)CCCc2ccc([N+](=O)[O-])cc2)cc(=O)n(C)c1=O [Nifekalant] | 0.925 ± 0.31 | 0.965 ± 0.033 | 0.833 | 0.9169 ± 0.0049 |
| Cc1cc(-c2ccccc2)nnc1NCCN1CCOCC1 [Minaprine dihydrochloride] | 1.13 ± 0.95 | 1.03 ± 0.03 | 0.75 | 0.9963 ± 0.0098 |
| CC(=O)N[C@@H](CC(C)C)C(=O)O [N-Acetyl-L-leucine] | 1.02 ± 0.21 | 1.075 ± 0.0078 | 0.917 | 0.993 ± 0.013 |
| CC(=O)OCC(CCn1cnc2cnc(N)nc21)COC(C)=O [Famciclovir] | 0.793 ± 0.23 | 1.06 ± 0.048 | 1 | 0.9775 ± 0.004 |
| CC(C)[C@H]1CC[C@H](C(=O)N[C@H](Cc2ccccc2)C(=O)O)CC1 [Nateglinide] | 0.985 ± 0.37 | 1.04 ± 0.024 | 1 | 1.08 ± 0.024 |
| CC(C(=O)O)c1ccc(N2Cc3ccccc3C2=O)cc1 (stereo unspecified) [Indoprofen] | 2.27 ± 0.52 | 0.658 ± 0.069 | 0.2 | 1.3 ± 0.1 |
